The campaign covered roughly 300,000 compounds. About 37,000 (12%) were called active. Cut-off read from the data, not from the text of the source: active = max response mostly above about 13% (no sharp cut-off); inactive = mostly below about 14%. The sample as a whole holds a higher share of actives than the screen did.

Max response data for 24 compounds are collected here from PubChem BioAssay AID2314 (National Center for Advancing Translational Sciences (NCATS), 2010).

This experiment in a line: Cycloheximide Counterscreen for Small Molecule Inhibitors of Shiga Toxin. Note: read at 38.3 µM for the half of the compounds with a filed dose; 0% is about no effect. The following applies: cell reporter, cycloheximide protein synthesis inhibition counterscreen; hits give high values. Background: A counterscreen serves to expose hits that act by an unwanted route or on another target.
For the compound `COc1cc(OC)cc(C(=O)N[C@H](C(=O)OCC(=O)NC(C)c2ccccc2)C(C)C)c1` (some centres undefined), the max response was 6.33% (inactive). Then `COc1ccc(NC(=O)c2ccccc2[N+](=O)[O-])cc1OC`, with 3.51% (inactive). The same measure for `O=C(Cn1ncc2c3ccccc3n(Cc3ccccc3)c2c1=O)NCCCN1CCOCC1`: 6.16% (inactive); for `O=C(N/N=C/c1c(O)n(C2CC2)c(=S)[nH]c1=O)c1ccccc1`: 38.1% (active).

Consider `Cn1c(=O)c2c(ncn2CC(COCc2ccccc2Cl)OCc2ccccc2Cl)n(C)c1=O` (centres undefined), for which the max response is -1.13% (inactive). The same measure for `NC(=O)C1CCCN(CC(=O)N2CCN(c3ccccc3)CC2)C1` (centres undefined): -4.9% (inactive); for `O=S(=O)(c1ccc(Cl)cc1)c1nc(-c2ccco2)oc1N1CCCCC1`: 3.16% (inactive). The same measure for `COc1ccc(CNC(=O)C2CCN(C(=O)c3ccccc3)CC2)cc1`: 1.61% (inactive); for `CN(C)CCCN(C(=O)c1ccc(S(=O)(=O)N2CCCCCC2)cc1)c1nc2ccc(Br)cc2s1`: 11.5% (active). In the case of `O=C(NCCc1ccccc1)c1ccc(NC2=NC3CS(=O)(=O)CC3S2)cc1` (centres undefined), the max response was 3.38% (inactive).

Regarding `CCc1ccc(Oc2coc3cc(OC(=O)c4cc5ccccc5oc4=O)ccc3c2=O)cc1`, the max response was 12% (inactive).

Regarding `S=C(NCCc1ccccc1)NCc1ccccc1Cl`, the max response was 2.05% (inactive). The same measure for `CCOC(=O)N1CCN(C(=O)CSc2ccc(Cl)cc2)CC1`: 20.3% (active). The same measure for `O=C(O)C1CCCN1C1=NS(=O)(=O)c2ccccc21` (centres undefined): -4.57% (inactive); for `CCOc1ccccc1N1C(=O)CC(Sc2nccc(C)n2)C1=O` (centres undefined): 0.743% (inactive); for `Cn1c(=O)c2c(-c3cccc(Br)c3)c(C#N)c(N)nc2n(C)c1=O`: 1.41% (inactive).

For `C=CCOc1ccc(/C=C/C(=O)OCC(=O)NC2CCCCCC2)cc1`, the max response was -2.39% (inactive). On to `CCOc1ccc(S(=O)(=O)N2CCN=C2Cc2ccccc2)cc1C`, for which the max response was -7.25% (inactive).

Consider `Cc1ccc(NNC(=O)c2cccs2)cc1Cl`, for which the max response was 9.69% (inactive).

With `COC(=O)c1sccc1NC(=O)COc1ccc(Cl)cc1`, the max response was 18% (active). Then `C=CCOc1cccc(C2NC(=O)c3ccccc3O2)c1` (centres undefined), with 11.8% (inactive); and `Cc1ccc(S(=O)(=O)N(CCCN(C)C)Cc2ccc3c(c2)OCO3)cc1`, with 1.74% (inactive); and `O=S(=O)(c1ccc(Cl)cc1)c1nc(-c2ccccc2F)oc1NCCN1CCOCC1`, with 0.972% (inactive). As to `CNC(=O)c1ccc2nc(NC(C)=O)sc2c1`, the max response is 38% (active).
